D1 agonist: Allosteric Agonists of the Human D1 Dopamine Receptor: qHTS. hit rate 1% among 360,000. activation, % at 2 µM. HEK293 T-REx D1 cells, calcium flux, agonist mode. D(1A) dopamine receptor (Homo sapiens), P21728; in the data active = activation above about 30%; note: 0% is about no effect
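Inducible HEK293 T-REx D1 cells, force-coupled to calcium signalling, were plated at 4000 cells/well with tetracycline and held overnight at 30 C. After no-wash calcium dye loading, compound-evoked calcium rise over 180 s flagged agonists.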
D1 potentiator: Potentiators of Human D1 Dopamine Receptor: qHTS; D(1A) dopamine receptor (Homo sapiens), P21728; HEK293 TREx D1 cells, calcium flux, dopamine EC20 potentiation; potentiation, % at 10 µM; hit rate 0.036% among 360,000; in the data active = potentiation above about 30%; note: 0% is about no effect
D3 antag: qHTS of D3 Dopamine Receptor Antagonist: qHTS. D(3) dopamine receptor (Homo sapiens), P35462. D3R cells, DiscoveRx beta-arrestin luminescence, antagonist mode; stronger effect = lower value. max response, negative = inhibition, %. hit rate 2.5% among 360,000. AID 652054, 2013; in the data active = max response below about -50%; inconclusive = no clear call, values can overlap the other calls; note: % is set by controls: 0 for no effect and ±100 for the full control effect
Target sequence (P35462 whole entry, looked up): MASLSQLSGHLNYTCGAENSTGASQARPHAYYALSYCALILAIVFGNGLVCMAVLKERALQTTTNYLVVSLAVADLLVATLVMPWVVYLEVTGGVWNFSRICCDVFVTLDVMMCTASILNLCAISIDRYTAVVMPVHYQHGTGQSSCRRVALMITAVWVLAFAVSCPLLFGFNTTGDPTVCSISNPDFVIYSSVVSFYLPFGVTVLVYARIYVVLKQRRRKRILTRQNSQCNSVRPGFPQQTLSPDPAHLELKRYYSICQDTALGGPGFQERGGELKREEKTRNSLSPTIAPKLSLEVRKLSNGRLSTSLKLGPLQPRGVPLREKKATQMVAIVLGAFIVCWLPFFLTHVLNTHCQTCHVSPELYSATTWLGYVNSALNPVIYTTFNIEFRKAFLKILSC
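Cells expressing the human receptor were seeded at 1500 cells/well, incubated overnight at 37 degrees C in 5% CO2, then exposed to library compounds with dopamine controls for 90 minutes at 37 degrees C before luminescent detection.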
D1 antagonist: Antagonist of Human D 1 Dopamine Receptor: qHTS. hit rate 3.2% among 360,000. activity change, negative = inhibition, % at 10 µM. HEK293 TREx D1 cells, calcium flux, dopamine EC80; stronger effect = lower value; in the data active = activity change below about -30%; note: % is set by controls: 0 for no effect and ±100 for the full control effect
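Inducible Hek293 Trex D1 cells (tetracycline, overnight, 30 C). Calcium dye 30–90 min RT. Antagonist mode: EC80 dopamine added after 180 s compound read.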
DRD3 agonist: qHTS of D3 Dopamine Receptor Agonist: qHTS | D(3) dopamine receptor (Homo sapiens), P35462 | D3R DiscoveRx beta-arrestin cells, luminescence, 90 min | max activation, % | hit rate 0.58% among 410,000; in the data active = max activation above about 30%; note: 0% is about no effect
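Agonist-mode cell screen: cells plated at 1500/well and incubated overnight at 37 °C, then exposed to library compounds for 90 min at 37 °C. Detection reagent was added for 30–60 min at room temperature, and luminescence was read.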
Active calls of the source: *; ! = not confirmed by another sample. An excerpt weighted towards active compounds, which were near 6% of everything screened.

Cc1cccc(N2CCc3c2nc2ccccc2c3N)c1 was read as D1 agonist 6.4, D1 potentiator -8.8, D3 antag inconclusive, D1 antagonist -32.2*! and DRD3 agonist -11.5.
`CNCC(=O)c1ccccc1` gave D3 antag -50.5* and DRD3 agonist -42.2.
Screening Nc1c(C(=O)Nc2ccc(Br)cc2F)sc2nc3c(cc12)N1CCC3CC1 returned D1 agonist 1.0, D1 potentiator -5.3, D1 antagonist -31.7* and DRD3 agonist 5.2.
Screening O=C(N[C@@H]1N=C(c2ccccc2F)c2cccc3c2N(CC3)C1=O)c1cc2ccccc2[nH]1 returned DRD3 agonist -10.6.
For O=C1NC(=O)C(=Cc2ccc(OCC(=O)N3CCOCC3)cc2)C(=O)N1 the results were D1 agonist 2.8, D1 potentiator 0.1, D3 antag -23.3, D1 antagonist -36.8* and DRD3 agonist -22.1.
COC(=O)C(O)(c1ccc(NC(=O)c2cccs2)cc1)C(F)(F)F (configuration not stated) was read as D1 agonist 4.3, D1 potentiator -13.2, D3 antag -62.0*, D1 antagonist -16.0 and DRD3 agonist -15.9.
Screening COC(=O)C(O)(c1ccc(NC(=O)c2ccccc2)cc1)C(F)(F)F (configuration not stated) returned D1 agonist 2.9, D1 potentiator -9.3, D3 antag 6.4, D1 antagonist -10.3 and DRD3 agonist -0.7.
C=C1C(=O)O[C@@H]2C[C@@H](C)[C@H]3C=CC(=O)[C@]3(O)C[C@@H]12 was read as D1 agonist 2.5, D1 potentiator -2.3, D3 antag inconclusive, D1 antagonist 8.4 and DRD3 agonist 10.0.
Screening CCOC(=O)[C@]12Cc3cc(Cl)ccc3[C@H]1N(C)C(=O)c1ccccc12 returned D3 antag 19.4 and DRD3 agonist 0.7.
`Cc1[nH]c2ccccc2c1CCCNC1CCCCC1` gave D1 agonist 36.8*, D1 potentiator -3.3, D3 antag inconclusive, D1 antagonist -1.8 and DRD3 agonist -29.0.
CCCCn1c(O)c(C(C)=NCCCN(C)C)c(=O)[nH]c1=O was read as D1 agonist 0.5, D1 potentiator 8.5, D3 antag -7.5, D1 antagonist 2.0 and DRD3 agonist -0.7.
CNCC(=O)c1ccc(O)c(O)c1 was read as DRD3 agonist 61.5*.

Screening results deposited in PubChem BioAssay by National Center for Advancing Translational Sciences (NCATS).
